# Data from article PMC4151992.
# Tests used:
# Assay in all cases: cross-link between two proteins
# [1] = target: Small ribosomal subunit protein eS1A (UniProt P33442)
# [2] = target: Small ribosomal subunit protein eS4A (UniProt P0CX35)
# [3] = target: Small ribosomal subunit protein eS6A (UniProt P0CX37)
# [4] = target: Small ribosomal subunit protein eS7A (UniProt P26786)
# Chain of Small ribosomal subunit protein eS7A (P26786 whole entry): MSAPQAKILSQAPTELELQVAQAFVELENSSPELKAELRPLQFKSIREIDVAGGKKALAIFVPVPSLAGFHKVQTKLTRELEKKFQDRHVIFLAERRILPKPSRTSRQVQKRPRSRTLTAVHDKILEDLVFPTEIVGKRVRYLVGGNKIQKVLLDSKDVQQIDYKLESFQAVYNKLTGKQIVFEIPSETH
# Chain of Small ribosomal subunit protein eS1A (P33442 whole entry): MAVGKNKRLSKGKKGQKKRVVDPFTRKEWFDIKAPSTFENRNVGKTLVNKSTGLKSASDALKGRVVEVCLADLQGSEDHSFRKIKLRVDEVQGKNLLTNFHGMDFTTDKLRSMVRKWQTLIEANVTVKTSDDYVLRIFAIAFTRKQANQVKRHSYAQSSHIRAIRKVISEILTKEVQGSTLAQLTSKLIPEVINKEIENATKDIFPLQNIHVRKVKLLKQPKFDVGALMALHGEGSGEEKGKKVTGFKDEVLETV
# Chain of Small ribosomal subunit protein eS4A (P0CX35 whole entry): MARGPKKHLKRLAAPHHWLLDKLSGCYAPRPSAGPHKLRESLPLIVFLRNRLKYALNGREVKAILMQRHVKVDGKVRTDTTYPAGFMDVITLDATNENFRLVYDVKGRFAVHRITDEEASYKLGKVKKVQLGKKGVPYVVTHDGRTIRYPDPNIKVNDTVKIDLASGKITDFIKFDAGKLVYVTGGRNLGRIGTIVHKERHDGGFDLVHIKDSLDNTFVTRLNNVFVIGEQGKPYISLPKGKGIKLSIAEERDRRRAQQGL
# Chain of Small ribosomal subunit protein uS8A, P0C0W1 (P0C0W1 whole entry): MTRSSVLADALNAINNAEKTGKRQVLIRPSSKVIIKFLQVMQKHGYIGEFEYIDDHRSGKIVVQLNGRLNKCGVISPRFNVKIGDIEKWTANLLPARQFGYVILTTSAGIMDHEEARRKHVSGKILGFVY
# Chain of Small ribosomal subunit protein eS6A (P0CX37 whole entry): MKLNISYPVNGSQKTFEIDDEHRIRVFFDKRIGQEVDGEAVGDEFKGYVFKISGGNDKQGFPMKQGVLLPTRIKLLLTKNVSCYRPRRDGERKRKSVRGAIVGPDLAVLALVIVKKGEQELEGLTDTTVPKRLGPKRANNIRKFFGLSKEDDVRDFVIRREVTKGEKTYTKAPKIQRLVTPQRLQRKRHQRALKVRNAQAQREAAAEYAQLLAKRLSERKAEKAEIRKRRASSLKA
substance,measurement,setting,value
"Small ribosomal subunit protein uS11A, P06367",listed as a hit,[1],yes
"Small ribosomal subunit protein eS24A, P0CX31",listed as a hit,[2],yes
"Small ribosomal subunit protein eS4A, P0CX35",listed as a hit,[3],yes
"Small ribosomal subunit protein uS8A, P0C0W1",listed as a hit,[4],yes
